# Data: the supplement of paper PMC6555819
# Columns and labels:
# Experiment in all cases: PBM binding z-score (relative to random genomic background probes); higher = stronger binding; sequences stand for … in GC…GCGATTGACAGCGTAGAATGAAGG
# [1] = test system: FXR:RXRa (NR concentration 270 nM, RXRa partner concentration 90 nM)
# How it was run: (§1)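 Ligand-free nuclear receptor dimers were applied to custom Agilent 4×180K protein-binding microarrays whose double-stranded probes carried direct-repeat seeds, single-nucleotide variants, half-site ablations and random human genomic background sequences in 34-nt variable regions. Incubation lasted 1 h. Binding z-scores were computed against the random background probes from regression-normalized fluorescence.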
# [2] = test system: LXRa:RXRa (NR concentration 270 nM, RXRa partner concentration 90 nM)
# How it was run: as §1
# [3] = test system: LXRa homodimer (NR concentration 270 nM)
# How it was run: as §1
# [4] = test system: LXRb:RXRa (NR concentration 270 nM, RXRa partner concentration 90 nM)
# How it was run: as §1
# [5] = test system: LXRb homodimer (NR concentration 270 nM)
# How it was run: as §1
# [6] = test system: PPARa:RXRa (NR concentration 270 nM, RXRa partner concentration 90 nM)
# How it was run: as §1
# [7] = test system: PPARg:RXRa (NR concentration 180 nM, RXRa partner concentration 90 nM)
# How it was run: as §1
# [8] = test system: PPARg:RXRa 270nM:90nM, anti-RXR (NR concentration 270 nM, RXRa partner concentration 90 nM)
# How it was run: as §1
# [9] = test system: PPARg:RXRa 30nM:10nM, anti-RXR (NR concentration 30 nM, RXRa partner concentration 10 nM)
# How it was run: as §1
# [10] = test system: PPARg:RXRa 90nM:30nM, anti-RXR (NR concentration 90 nM, RXRa partner concentration 30 nM)
# How it was run: as §1
# [11] = test system: PPARg:RXRa DBDmut IVT, anti-RXR (DBD mutation: RXRa K156A/R161A, NR concentration 270 nM, RXRa partner concentration 90 nM)
# How it was run: as §1
# [12] = test system: PPARg:RXRa IVT, anti-PPARg (NR concentration 270 nM, RXRa partner concentration 90 nM)
# How it was run: as §1
# [13] = test system: PPARg DBDmut:RXRa IVT, anti-PPARg (DBD mutation: PPARg1 K132A/R137A, NR concentration 270 nM, RXRa partner concentration 90 nM)
# How it was run: as §1
# [14] = test system: PPARg DBDmut IVT, anti-PPARg (DBD mutation: PPARg1 K132A/R137A, NR concentration 270 nM)
# How it was run: as §1
# [15] = test system: PPARg homodimer (NR concentration 180 nM)
# How it was run: as §1
# [16] = test system: PXR:RXRa (NR concentration 270 nM, RXRa partner concentration 90 nM)
# How it was run: as §1
# [17] = test system: PXR homodimer (NR concentration 270 nM)
# How it was run: as §1
# [18] = test system: RARa:RXR (NR concentration 270 nM, RXRa partner concentration 90 nM)
# How it was run: as §1
# [19] = test system: RARa homodimer (NR concentration 270 nM)
# How it was run: as §1
# [20] = test system: RARb:RXRa (NR concentration 270 nM, RXRa partner concentration 90 nM)
# How it was run: as §1
Sequence,PBM binding z-score [1],PBM binding z-score [2],PBM binding z-score [3],PBM binding z-score [4],PBM binding z-score [5],PBM binding z-score [6],PBM binding z-score [7],PBM binding z-score [8],PBM binding z-score [9],PBM binding z-score [10],PBM binding z-score [11],PBM binding z-score [12],PBM binding z-score [13],PBM binding z-score [14],PBM binding z-score [15],PBM binding z-score [16],PBM binding z-score [17],PBM binding z-score [18],PBM binding z-score [19],PBM binding z-score [20]
AGAACGAGGGCAATAAGTTGATAGCACGGGTGGC,0.456,0.268,-0.278,-0.143,-0.518,1.24,1.44,0.893,0.0758,0.217,3.47,2.3,0.463,-0.691,0.0949,1.09,3.39,0.217,0.04,1.84
CGTCCAAGGTCAATGCTAGGTCGGTGAAAGCATT,5.99,4.42,0.539,3.19,0.14,4.79,3.29,4.06,1.09,2.58,3.27,3.65,-0.723,-0.78,1.98,3.86,0.759,4.18,0.419,4.95
TCTTGTAGATCAACAGGTGGTTAAGAAAGATCGA,-0.0557,0.0664,-0.0924,-0.247,-0.293,0.436,-0.255,1.22,2.58,1.8,1.73,0.582,0.605,0.677,0.713,-0.0683,0.00391,0.0313,0.688,-0.0604
TCTCGGTGGACACGAAAGGTCAGAGCTCGACATC,2.46,3.58,2.21,3.1,-0.0844,3.69,1.16,2.93,2.55,2.78,1.22,1.82,-0.273,-0.543,3.39,3.87,0.441,4.59,-0.0957,3.86
ATATGTAGCTTATCGGGTCATTCAGTTTGCGCAT,2.02,2.21,1.13,2.2,1.08,2.5,0.837,0.994,0.318,0.857,1.01,1.81,1.36,1.64,1.05,3.2,8.3,2.8,0.765,1.72
CTTCCAAGGTCAAGGTCAGTGAAAGAGACTCGAA,7.44,6.06,1.86,4.85,1.61,6.31,6.43,6.37,3.11,5.13,3.34,4.97,0.569,0.303,3.58,4.76,1.05,5.07,0.686,5.83
AGAACGAGGGCAGGCTGAGTTGATAGCAGAGTAG,-0.312,-0.562,-0.661,-0.676,-1.05,0.187,0.64,0.432,-0.189,-0.155,2,1.53,0.0574,-0.0164,-0.517,0.169,-0.0945,-0.281,-0.536,1.63
CCCGAAAGGTCGGTTGAGGTGAGTATACGGATAA,3.38,2.22,0.406,1.69,0.134,2.76,0.61,1.12,0.00163,0.671,0.203,0.845,-0.316,-0.0998,1.28,3.49,0.481,2.51,0.922,3.33
CCTATTAGTTGACCATAGGGGCAACCGAAGCTCG,0.589,0.362,0.304,0.153,0.195,0.245,0.395,0.309,-0.142,0.113,0.502,0.611,0.353,-0.128,1.32,0.256,0.563,0.446,1.9,0.983
CAAACTAGGTCACAGGAAGGTCAAAGTCCGCATG,5.68,6.01,4.15,4.78,1.18,6.19,9.73,7.57,5.77,7.73,8.64,8.8,3.59,2.12,6.59,5.73,1.51,7.15,2.2,4.93
TAGCCTAGATCATTGGGCCAGTATAGTACGCATC,-0.685,-0.948,-0.567,-0.649,-0.658,-0.513,0.37,-0.537,-0.101,-0.125,0.771,0.88,0.335,-0.32,-0.814,-0.775,-0.695,-0.564,-0.292,-1.15
CGAACTAGGTCAAGGACAGGGAATCTCCGCACGC,3.17,2.12,0.324,1.32,-0.364,4.52,7.01,6.26,3.78,5.95,8.32,7.95,1.81,0.477,3.11,1.05,0.302,2.12,0.471,4
CCGACTGGGTCATAAGGTTACCATAAGCCAGCCC,2.99,3.47,-0.00526,2.23,-0.614,4.14,5.19,5.46,2.95,4.86,5.16,5.58,0.678,0.517,2.93,2.45,0.189,4.18,0.218,3.38
TCGTGTAGATCAACAGGAGGTTAAGAAAGATCGA,-0.127,1.13,0.0557,0.789,-0.51,1.22,-0.0865,1.04,1.84,1.52,0.943,0.0646,0.363,-0.42,0.211,0.488,-0.663,1.06,-0.074,0.441
